Screening results as filed in PubChem BioAssay.
TDP1 cell CPT – DT40-hTDP1 cell growth loss with CPT. Potency, µM (highest dose often 46.2 µM), for inactives: at the top dose activity change, negative = growth inhibition, usual class: inhibitors. 420,000 tested, 12% active. chicken DT40 Tdp1-/-;hTDP1 cells + 20 nM CPT, ATP luminescence, 48 h; further: potency means the concentration at half of the fitted maximal effect; on the % scale 0 is the no-effect control and ±100 the full control effect; nearly all actives have a fitted effect of over 55% in size
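Chicken DT40 Tdp1-/- cells complemented with human TDP1, 400 cells/well, exposed to compounds plus 20 nM camptothecin for at least 48 h at 37 C; viability read as ATP content by CellTiter-Glo luminescence.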
BCR signal inh – blocks chronic active B-cell receptor signaling; ABC-DLBCL IkBa-CBG/CBR reporter, luminescence ratio, 4 h; Potency, µM (series often up to 46.1 µM), for inactives: top-dose activity change, negative = inhibition, hits mostly inhibitors; 340,000 tested, 0.05% active; AID 493014; active means well fitted inhibition curve with a large enough effect in the signal ratio, with a control signal flat, not every such curve was filed as active; inconclusive means small, poorly fitted or top-dose-only effect, or effect the other way, or a change in a side signal; the % refers to the signal ratio;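 further: potency means the concentration at half of the fitted maximal effect; plate controls were basal doxycycline-induced cells for no effect and cells given 10 µM MG132 for full effect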
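Concentration-response series (up to 46 uM) were applied to TMD8 dual-reporter cells for 4 h at 37C with doxycycline. Green/red ratio, after filter-overlap correction, defined %Activity; red signal alone was normalised to basal cells and zero luminescence.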
DT40 TDP1 no CPT – qHTS for Inhibitors of human tyrosyl-DNA phosphodiesterase 1 (TDP1): qHTS in cells in absence of CPT; DT40 Tdp1-/- hTDP1 cells, no CPT, ATP luminescence, 48 h; Potency, µM (titrated, usually from 46.2 µM), without a hit: at the top dose activity change, negative = growth inhibition, hits mostly inhibitors; 420,000 tested, 15% active; AID 686978, 2013; further: potency means the concentration at half of the fitted maximal effect; on the % scale 0 is the no-effect control and ±100 the full control effect; nearly all actives have a fitted effect of over 55% in size
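No-CPT arm: Tdp1-/-;hTDP1 DT40 cells (400/well) plus compounds, incubated ≥48 hr at 37 °C. Readout CellTiter-Glo luminescence.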
MCF10A rerep – DNA re-replication induction in MCF 10a cells. MCF 10A DNA re-replication, Hoechst nuclear intensity, 48 h. Potency, µM (titrated, usually from 46.1 µM), for inactives: at the top dose activity, positive = re-replication, most hits filed as activators. 350,000 tested, 2.9% active. AID 624296; further: potency means the concentration at half of the fitted maximal effect; % of control where 0% means no effect; nearly all actives have a fitted effect of over 50% in size
SW480 rereplic – DNA re-replication induction in SW480 cells; 340,000 tested, 1.8% active; AID 624297; SW480 DNA re-replication, Hoechst DNA content imaging, 48 h; Potency, µM (doses to about 46.1 µM), without a hit: at the top dose re-replication activation, actives largely listed as activators; further: potency means the concentration at half of the fitted maximal effect; % of control where 0% means no effect; nearly all actives have a fitted effect of over 55% in size
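Readout is total intensity of Hoechst-stained nuclei, excited at 405 nm and collected at 500-530 nm. Compound treatment lasted 48 hr at 37 C in 5% CO2 before staining.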
IL-1B inflam inh – inflammasome signaling inhibition, IL-1 beta readout. 360,000 tested, 4.7% active. THP-1 LPS/ATP IL-1B secretion, AlphaLISA, 16 h; active compounds read low. activity change, % at 57.5 µM; in the data active means activity change below about -50%; inconclusive means mostly about -30% to -49%; further: on the % scale 0 is the no-effect control and ±100 the full control effect
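Secreted IL-1B measured by AlphaLISA bead assay after 16 h compound exposure of THP-1 cells; compounds (final up to 57.5 uM) added 1 h before LPS (250 ng/mL) and ATP (1.25 mM) stimulation; lower signal means less secretion.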
* = called active by the depositor; ? = inconclusive; . = no result shown; [ ] = dose if it differs, or a comment. The list is not random: actives were taken first. Their share in the collection is about 19%. Unless noted, the call rests on the fitted dose curve; in most records, active means well fitted curve in the direction sought with a large enough effect; inconclusive means small, poorly fitted or top-dose-only effect, or another doubt; inactive means no such curve, though single readings can be large; an effect the other way counts as inactive or inconclusive.

SMILES	TDP1 cell CPT	BCR signal inh	DT40 TDP1 no CPT	MCF10A rerep	SW480 rereplic	IL-1B inflam inh
O=C(C1=C[C@H](C2CCCCC2)C[C@H](OCCCCO)O1)N1CCN(Cc2ccc3c(c2)OCO3)CC1	12µM*	?	18µM*	14%	-15%	?
CCOCCCn1c(SCC(=O)Nc2ccc(C(N)=O)cc2)nc2ccccc2c1=O	-30%	2%	?	12%	-3%	5
CC(=O)c1cccc(CN2CCC(C(=O)Nc3ccc(-c4cccc(C)c4)cc3)CC2)c1	10µM*	?	6.5µM*	?	?	-62*
O=C(NC12CC3CC(CC(C3)C1)C2)N(Cc1ccccc1)Cc1ccncc1	13µM*	1%	18µM*	-12%	15%	-28
COc1ccccc1/C=C/C(=O)OCC(=O)N1CCc2ccccc21	7%	-2%	3%	2%	2%	-3
COc1ccc(N2CCN(C(=O)CSc3nnc4c(C)cc5ccc(C)c(C)c5n34)CC2)cc1	-17%	?	-24%	7%	-1%	-66*
COc1ccc(-c2nc3ccc(C)cn3c2CC2CCCCC2)cc1OC	18µM*	.	18µM*	.	.	-21
O=C(CN1C(=O)c2ccccc2S1(=O)=O)Nc1cccc(S(=O)(=O)N2CCCCC2)c1	?	-1%	18µM*	9%	3%	29
Cc1ccc(O)c(Cc2cc(C)cc(Cc3cc(C)ccc3O)c2O)c1	?	.	?	.	.	-2
Cc1cc(N(C)Cc2ccccc2)nc2cc(O)ccc12	7%	?	?	-9%	0%	-56*
COc1ccc(OCC(O)CNC(=O)c2cccs2)cc1 (configuration not stated)	2%	?	3%	-8%	-3%[9.22 µM]	11
COc1ccc(NC(=O)c2c(C)oc3ccc(O)c(CN4CCCC(C)C4)c23)cc1Cl (configuration not stated)	23µM*	.	16µM*	.	.	.
Cc1ccc(NC(=O)Cn2c(=O)cnc3ccccc32)cc1S(=O)(=O)N1CCOCC1	-13%	-4%	?	?	4%	13
COc1cc(C)ccc1S(=O)(=O)NC(=O)C1(C)CCN1C(=O)Cc1ccccc1Cl (configuration not stated)	-9%	.	2%	.	.	0
CCOC(=O)/C=c1\s/c(=C\c2ccc(-c3ccccc3)cc2)c(=O)n1CC(=O)NCc1ccc2c(c1)OCO2	9.2µM*	2%	9.2µM*	?	?	0
Clc1ccc2c(c1)-c1ccccc1C1=NCCN12	-105%	.	1.6µM*	.	.	-103*
CC(=O)Nc1sc(/C(C#N)=C/c2ccc(Cl)c(Cl)c2)nc1-c1ccc(C)cc1	-26%	0%	-15%	1.8µM*	?	-6
O=C(CSc1cn(CCNC(=O)c2ccccc2F)c2ccccc12)Nc1ccc2c(c1)OCCO2	23µM*	.	16µM*	.	.	.
O=C(O)C1CCC(N2C(=O)c3c(Cl)c(Cl)c(Cl)c(Cl)c3C2=O)CC1 (configuration not stated)	.	5%	.	.	.	.
CN(C)CCNC(=O)CN1C(=O)COc2ccc(S(=O)(=O)N3CCCC3)cc21	4%	.	-17%	.	.	.
CC(C)C(NC(=O)c1ccc(C(C)(C)C)cc1)C(=O)N1CCCC1 (configuration not stated)	?	-17%	?	-3%	1%	12
COc1ccc(N2CCN(c3ccnc4cc(Cl)ccc34)CC2)cc1	?	2%	18µM*	?	3%	-56*
COc1ccccc1/C=C/C=N/n1c(COc2ccccc2)n[nH]c1=S	?	-10%	15µM*	140%[0.0737 µM]	-3%	3
CC1CCCC(C)N1C(=O)COC(=O)CNC(=O)c1ccccc1 (configuration not stated)	-4%	6%	-13%	1%	-1%	-8
CC(C)(C)c1ccc(S(=O)(=O)NC(=O)C2(C)CCN2C(=O)c2cccc3ccccc23)cc1 (configuration not stated)	3%	.	-2%	.	.	44
SMILES	TDP1 cell CPT	BCR signal inh	DT40 TDP1 no CPT	MCF10A rerep	SW480 rereplic	IL-1B inflam inh
N[C@H](C(=O)O)[C@@H](O)c1ccc(O)c(O)c1	?	.	-11%	.	.	.
N#Cc1ccc(NN=Nc2ccccc2C#N)cc1	-20%	.	?	.	.	-21
CCN(CC)c1ccc(N2C(=NC(=O)C3CC3)SC3CS(=O)(=O)CC32)cc1 (configuration not stated)	-1%	-1%	19%	2%	0%	12
COc1ccc(N(C(=O)c2ccncc2)S(=O)(=O)c2ccccc2)cc1	-11%	-6%	-28%	3%	2%	7
CC1=NN(c2nc(-c3ccc(C)cc3)cs2)C(=O)C1N=Nc1cccc(O)c1 (configuration not stated)	?	3%	16µM*	-7%	5%	32
CC(Oc1cccc(Cl)c1)C(=O)Nc1ccccc1N1CCCCC1 (configuration not stated)	3%	18%	-9%	?	1%	11
Nc1c(Cl)cc2c(c1Oc1ccccc1)C(=O)c1ccccc1C2=O	-14%	12%	-23%	13µM*	?	-71*
CCN1C(=O)[C@@H]2[C@@H](c3ccc(-c4ccccc4)cc3)N3CCC[C@@]3(C(=O)OC)[C@@H]2C1=O	21µM*	-1%	?	5%	5%	-3
CC(C)NC(=O)N(O)C1N(C(C)C)C(=O)N(Cc2ccc3c(c2)OCO3)C1(C)C (configuration not stated)	10%	?	0%	1%	-3%	13
CN(CC(=O)Nc1ccc(F)cc1)C(=O)c1ccc2ccccc2n1	-7%	?	-38%	0%	5.2µM*	13
CC(C)CC(=O)NC(=S)Nc1ccc(N2CCCC2)c(Cl)c1	-5%	?	-14%	9%	-7%	-11
